Assay [1] addresses Mitogen-activated protein kinase 3 (Homo sapiens) (UniProt P27361). Particulars: at 1 µM.
Assay [2] has as its target SRSF protein kinase 3 (Homo sapiens) (UniProt Q9UPE1). The conditions noted are these: at 0.1 µM.
The target is the same in assay [3]. Particulars: at 1 µM.
The target in assay [4] is Mitogen-activated protein kinase 14 (Homo sapiens) (UniProt Q16539). The conditions noted are these: at 0.1 µM.
Assay [5] has the same target. Particulars: at 1 µM.
The target in assay [6] is Mitogen-activated protein kinase 11 (Homo sapiens) (UniProt Q15759). Particulars: at 0.1 µM.
Chain of Mitogen-activated protein kinase 11 (Homo sapiens) (Q15759 whole entry): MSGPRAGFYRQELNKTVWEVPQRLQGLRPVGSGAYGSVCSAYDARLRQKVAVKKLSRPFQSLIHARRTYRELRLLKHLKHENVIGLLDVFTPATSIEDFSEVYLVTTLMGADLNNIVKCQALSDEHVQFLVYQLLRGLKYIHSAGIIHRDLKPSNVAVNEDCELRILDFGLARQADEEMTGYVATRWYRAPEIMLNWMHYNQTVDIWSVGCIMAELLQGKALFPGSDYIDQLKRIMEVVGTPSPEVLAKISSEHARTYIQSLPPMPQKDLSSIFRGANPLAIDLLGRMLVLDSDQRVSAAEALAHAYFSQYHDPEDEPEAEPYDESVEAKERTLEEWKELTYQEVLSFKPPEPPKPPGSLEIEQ
Assay [7] has the same target. The conditions noted are these: at 1 µM.
For assay [8], the target named is T1, Mitogen-activated protein kinase 13 (Homo sapiens) (UniProt O15264).
T1 sequence (whole entry): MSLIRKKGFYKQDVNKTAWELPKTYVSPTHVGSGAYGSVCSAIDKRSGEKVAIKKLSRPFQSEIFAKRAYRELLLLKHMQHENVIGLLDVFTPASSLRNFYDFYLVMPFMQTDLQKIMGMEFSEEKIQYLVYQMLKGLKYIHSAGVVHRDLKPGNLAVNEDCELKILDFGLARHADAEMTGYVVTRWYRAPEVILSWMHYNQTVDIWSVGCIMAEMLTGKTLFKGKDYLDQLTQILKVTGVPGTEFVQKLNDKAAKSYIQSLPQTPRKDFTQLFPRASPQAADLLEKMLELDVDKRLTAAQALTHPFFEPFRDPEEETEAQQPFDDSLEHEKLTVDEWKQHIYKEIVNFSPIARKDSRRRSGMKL
The conditions noted are these: at 0.1 µM.

Assay [9] addresses T1, Mitogen-activated protein kinase 13 (Homo sapiens). Particulars: at 1 µM.
Assay [10] addresses T2, Mitogen-activated protein kinase 12 (Homo sapiens) (UniProt P53778).
T2 sequence (whole entry): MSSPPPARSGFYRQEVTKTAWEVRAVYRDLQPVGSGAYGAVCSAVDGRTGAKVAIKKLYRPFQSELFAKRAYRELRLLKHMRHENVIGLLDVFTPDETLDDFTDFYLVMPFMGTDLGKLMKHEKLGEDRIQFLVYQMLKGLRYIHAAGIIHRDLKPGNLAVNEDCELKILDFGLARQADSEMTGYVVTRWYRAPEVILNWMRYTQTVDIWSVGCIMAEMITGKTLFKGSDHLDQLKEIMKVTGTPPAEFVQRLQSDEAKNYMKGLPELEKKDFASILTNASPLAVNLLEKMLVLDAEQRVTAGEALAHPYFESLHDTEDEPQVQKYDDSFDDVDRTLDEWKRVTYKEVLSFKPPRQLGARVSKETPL
Particulars: at 0.1 µM.

Assay [11] concerns the target T2, Mitogen-activated protein kinase 12 (Homo sapiens). Particulars: at 1 µM.
Assay [12] addresses SRSF protein kinase 1 (Homo sapiens) (UniProt Q96SB4). Particulars: at 0.1 µM.
Assay [13] shares this target. The conditions noted are these: at 1 µM.
Assay [14] concerns the target Phosphatidylinositol 4,5-bisphosphate 3-kinase catalytic subunit alpha isoform (Homo sapiens) (UniProt P42336). Particulars: at 0.1 µM.
Assay [15] shares this target. Particulars: at 1 µM.
In assay [16] the target is T3, Phosphatidylinositol 4,5-bisphosphate 3-kinase catalytic subunit delta isoform (Homo sapiens) (UniProt O00329).
T3 sequence (whole entry): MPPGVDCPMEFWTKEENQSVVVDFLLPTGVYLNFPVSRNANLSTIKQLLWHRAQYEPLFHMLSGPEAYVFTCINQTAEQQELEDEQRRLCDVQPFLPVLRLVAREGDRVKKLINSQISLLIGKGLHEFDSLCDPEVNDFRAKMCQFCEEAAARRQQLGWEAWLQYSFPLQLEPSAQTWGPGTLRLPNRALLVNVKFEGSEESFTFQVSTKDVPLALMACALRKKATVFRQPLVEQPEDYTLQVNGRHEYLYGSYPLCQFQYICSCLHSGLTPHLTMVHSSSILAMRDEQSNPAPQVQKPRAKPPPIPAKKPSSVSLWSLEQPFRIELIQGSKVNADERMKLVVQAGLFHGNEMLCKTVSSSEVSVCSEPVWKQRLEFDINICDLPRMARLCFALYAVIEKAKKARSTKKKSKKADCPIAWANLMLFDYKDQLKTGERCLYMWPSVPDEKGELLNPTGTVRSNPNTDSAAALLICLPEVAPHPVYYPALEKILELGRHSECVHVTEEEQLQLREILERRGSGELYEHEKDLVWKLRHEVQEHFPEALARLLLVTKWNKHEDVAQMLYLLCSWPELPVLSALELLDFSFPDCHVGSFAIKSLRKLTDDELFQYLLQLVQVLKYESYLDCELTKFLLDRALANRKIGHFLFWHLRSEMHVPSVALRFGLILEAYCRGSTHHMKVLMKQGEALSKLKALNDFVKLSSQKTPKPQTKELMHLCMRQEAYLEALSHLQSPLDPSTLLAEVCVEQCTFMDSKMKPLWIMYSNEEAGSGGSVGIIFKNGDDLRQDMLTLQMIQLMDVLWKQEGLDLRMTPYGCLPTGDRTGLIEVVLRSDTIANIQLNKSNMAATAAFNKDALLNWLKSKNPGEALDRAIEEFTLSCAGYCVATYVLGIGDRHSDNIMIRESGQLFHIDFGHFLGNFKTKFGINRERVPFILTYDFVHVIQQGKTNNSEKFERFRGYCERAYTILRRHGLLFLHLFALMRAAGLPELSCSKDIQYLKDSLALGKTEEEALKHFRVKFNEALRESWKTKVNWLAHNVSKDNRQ
Particulars: at 0.1 µM.

Assay [17] addresses T3, Phosphatidylinositol 4,5-bisphosphate 3-kinase catalytic subunit delta isoform (Homo sapiens). The conditions noted are these: at 1 µM.
Assay [18] addresses Phosphatidylinositol 4-kinase beta (Homo sapiens) (UniProt Q9UBF8). Particulars: at 0.1 µM.
For assay [19] the target is unchanged. Particulars: at 1 µM.
The target in assay [20] is Sphingosine kinase 1 (Homo sapiens) (UniProt Q9NYA1). The conditions noted are these: at 0.1 µM.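 Also: mean percent inhibition of SPHK1 activity, measured within the GSK PKIS screening panel.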
Chain of Sphingosine kinase 1 (Homo sapiens) (Q9NYA1 whole entry): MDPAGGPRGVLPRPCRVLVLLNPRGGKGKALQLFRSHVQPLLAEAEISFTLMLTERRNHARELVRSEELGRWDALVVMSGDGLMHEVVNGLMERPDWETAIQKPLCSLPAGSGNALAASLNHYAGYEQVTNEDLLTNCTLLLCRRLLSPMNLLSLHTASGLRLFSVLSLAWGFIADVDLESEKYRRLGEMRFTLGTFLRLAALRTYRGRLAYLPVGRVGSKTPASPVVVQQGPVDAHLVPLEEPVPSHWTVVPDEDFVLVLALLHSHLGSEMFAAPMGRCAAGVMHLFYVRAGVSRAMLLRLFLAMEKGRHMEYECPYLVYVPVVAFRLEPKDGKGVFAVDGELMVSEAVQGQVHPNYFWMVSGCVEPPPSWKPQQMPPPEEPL

Chain of Mitogen-activated protein kinase 3 (Homo sapiens) (P27361 whole entry): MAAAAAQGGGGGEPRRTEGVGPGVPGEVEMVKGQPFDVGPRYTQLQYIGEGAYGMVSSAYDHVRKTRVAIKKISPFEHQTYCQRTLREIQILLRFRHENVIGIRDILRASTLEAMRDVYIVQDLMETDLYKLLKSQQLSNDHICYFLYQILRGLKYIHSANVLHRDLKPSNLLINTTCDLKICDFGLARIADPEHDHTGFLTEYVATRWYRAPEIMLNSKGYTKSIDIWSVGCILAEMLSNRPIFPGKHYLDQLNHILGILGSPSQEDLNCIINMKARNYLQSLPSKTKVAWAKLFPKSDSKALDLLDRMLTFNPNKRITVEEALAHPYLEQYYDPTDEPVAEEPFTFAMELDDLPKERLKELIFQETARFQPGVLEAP
Chain of SRSF protein kinase 3 (Homo sapiens) (Q9UPE1 whole entry): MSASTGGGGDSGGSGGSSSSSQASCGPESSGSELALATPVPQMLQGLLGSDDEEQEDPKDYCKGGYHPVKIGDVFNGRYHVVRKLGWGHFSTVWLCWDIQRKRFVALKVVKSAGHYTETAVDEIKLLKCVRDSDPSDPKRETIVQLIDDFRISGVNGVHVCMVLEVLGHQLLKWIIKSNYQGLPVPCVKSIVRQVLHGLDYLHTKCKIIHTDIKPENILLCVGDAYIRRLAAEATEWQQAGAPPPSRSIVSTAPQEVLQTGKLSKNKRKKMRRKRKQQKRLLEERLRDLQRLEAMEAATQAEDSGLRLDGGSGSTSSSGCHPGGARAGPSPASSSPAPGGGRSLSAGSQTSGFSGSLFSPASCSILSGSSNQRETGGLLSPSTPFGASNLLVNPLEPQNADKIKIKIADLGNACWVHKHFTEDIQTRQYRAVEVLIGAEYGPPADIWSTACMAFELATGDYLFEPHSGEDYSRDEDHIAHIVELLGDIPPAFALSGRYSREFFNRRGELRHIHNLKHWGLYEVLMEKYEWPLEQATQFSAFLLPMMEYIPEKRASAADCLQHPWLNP
Chain of Phosphatidylinositol 4,5-bisphosphate 3-kinase catalytic subunit alpha isoform (Homo sapiens) (P42336 whole entry, canonical isoform): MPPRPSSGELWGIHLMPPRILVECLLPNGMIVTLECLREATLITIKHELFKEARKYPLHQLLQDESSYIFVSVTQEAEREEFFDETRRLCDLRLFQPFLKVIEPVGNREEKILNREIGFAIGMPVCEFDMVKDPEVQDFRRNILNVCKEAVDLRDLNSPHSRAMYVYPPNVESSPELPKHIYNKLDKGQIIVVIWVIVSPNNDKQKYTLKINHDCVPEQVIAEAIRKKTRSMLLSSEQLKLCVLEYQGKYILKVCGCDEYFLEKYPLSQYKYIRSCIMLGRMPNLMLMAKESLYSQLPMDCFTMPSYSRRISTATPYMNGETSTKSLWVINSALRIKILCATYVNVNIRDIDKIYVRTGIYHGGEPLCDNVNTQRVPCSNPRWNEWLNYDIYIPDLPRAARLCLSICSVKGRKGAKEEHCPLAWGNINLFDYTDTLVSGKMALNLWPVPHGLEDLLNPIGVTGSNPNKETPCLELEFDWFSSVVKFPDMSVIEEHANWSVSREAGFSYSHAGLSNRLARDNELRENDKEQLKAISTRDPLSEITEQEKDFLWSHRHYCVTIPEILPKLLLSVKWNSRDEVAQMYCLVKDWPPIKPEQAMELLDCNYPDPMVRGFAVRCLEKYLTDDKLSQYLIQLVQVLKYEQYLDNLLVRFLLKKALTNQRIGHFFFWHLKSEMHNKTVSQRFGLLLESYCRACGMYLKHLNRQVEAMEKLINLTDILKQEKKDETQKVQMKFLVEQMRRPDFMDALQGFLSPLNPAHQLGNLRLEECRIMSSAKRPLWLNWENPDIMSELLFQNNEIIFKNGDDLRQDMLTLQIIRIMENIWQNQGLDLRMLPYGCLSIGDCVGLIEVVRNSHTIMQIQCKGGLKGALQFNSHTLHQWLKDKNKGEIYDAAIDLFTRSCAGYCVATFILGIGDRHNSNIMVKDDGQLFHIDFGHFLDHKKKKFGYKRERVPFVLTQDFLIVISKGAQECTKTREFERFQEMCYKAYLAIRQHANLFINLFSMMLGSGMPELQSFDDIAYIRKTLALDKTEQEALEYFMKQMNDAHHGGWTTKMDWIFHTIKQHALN
Chain of Phosphatidylinositol 4-kinase beta (Homo sapiens) (Q9UBF8 2-816 limits assumed): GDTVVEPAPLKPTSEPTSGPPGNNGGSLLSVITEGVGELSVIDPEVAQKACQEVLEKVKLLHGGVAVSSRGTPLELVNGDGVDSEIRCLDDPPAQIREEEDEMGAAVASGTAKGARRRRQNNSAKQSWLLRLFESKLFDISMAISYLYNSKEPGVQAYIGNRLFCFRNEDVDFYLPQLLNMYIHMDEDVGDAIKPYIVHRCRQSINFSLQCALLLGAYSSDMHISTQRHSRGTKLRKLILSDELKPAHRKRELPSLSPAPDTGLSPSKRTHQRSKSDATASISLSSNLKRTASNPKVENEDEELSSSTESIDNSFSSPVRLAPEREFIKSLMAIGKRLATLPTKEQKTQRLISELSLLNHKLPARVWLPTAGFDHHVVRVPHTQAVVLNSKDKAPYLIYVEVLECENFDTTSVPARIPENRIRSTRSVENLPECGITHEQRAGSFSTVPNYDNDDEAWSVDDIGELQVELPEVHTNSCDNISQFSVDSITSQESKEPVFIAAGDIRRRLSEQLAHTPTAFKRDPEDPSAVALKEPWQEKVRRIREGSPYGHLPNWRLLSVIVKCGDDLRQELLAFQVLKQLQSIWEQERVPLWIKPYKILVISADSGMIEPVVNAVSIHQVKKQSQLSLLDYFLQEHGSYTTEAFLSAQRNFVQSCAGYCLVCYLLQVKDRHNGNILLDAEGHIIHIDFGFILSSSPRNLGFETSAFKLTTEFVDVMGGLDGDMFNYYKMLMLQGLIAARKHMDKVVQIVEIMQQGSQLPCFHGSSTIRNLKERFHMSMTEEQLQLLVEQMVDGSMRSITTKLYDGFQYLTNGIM
Chain of SRSF protein kinase 1 (Homo sapiens) (Q96SB4 whole entry): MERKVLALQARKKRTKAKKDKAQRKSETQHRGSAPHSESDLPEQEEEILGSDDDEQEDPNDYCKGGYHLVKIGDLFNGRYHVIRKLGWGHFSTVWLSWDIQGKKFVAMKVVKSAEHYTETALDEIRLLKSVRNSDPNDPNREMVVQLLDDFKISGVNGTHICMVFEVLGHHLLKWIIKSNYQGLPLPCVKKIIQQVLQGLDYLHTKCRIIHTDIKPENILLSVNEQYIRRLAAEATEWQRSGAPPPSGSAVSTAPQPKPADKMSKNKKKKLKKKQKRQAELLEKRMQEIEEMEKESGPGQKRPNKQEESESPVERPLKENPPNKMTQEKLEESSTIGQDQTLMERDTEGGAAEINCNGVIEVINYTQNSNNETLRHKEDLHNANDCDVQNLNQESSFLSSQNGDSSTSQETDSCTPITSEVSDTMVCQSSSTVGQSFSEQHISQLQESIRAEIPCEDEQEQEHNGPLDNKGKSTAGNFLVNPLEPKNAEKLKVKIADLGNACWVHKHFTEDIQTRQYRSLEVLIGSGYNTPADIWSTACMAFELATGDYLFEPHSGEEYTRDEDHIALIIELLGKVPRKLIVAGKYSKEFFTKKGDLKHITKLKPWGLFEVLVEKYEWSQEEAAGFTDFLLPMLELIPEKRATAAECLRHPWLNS
Chain of Mitogen-activated protein kinase 14 (Homo sapiens) (Q16539 whole entry): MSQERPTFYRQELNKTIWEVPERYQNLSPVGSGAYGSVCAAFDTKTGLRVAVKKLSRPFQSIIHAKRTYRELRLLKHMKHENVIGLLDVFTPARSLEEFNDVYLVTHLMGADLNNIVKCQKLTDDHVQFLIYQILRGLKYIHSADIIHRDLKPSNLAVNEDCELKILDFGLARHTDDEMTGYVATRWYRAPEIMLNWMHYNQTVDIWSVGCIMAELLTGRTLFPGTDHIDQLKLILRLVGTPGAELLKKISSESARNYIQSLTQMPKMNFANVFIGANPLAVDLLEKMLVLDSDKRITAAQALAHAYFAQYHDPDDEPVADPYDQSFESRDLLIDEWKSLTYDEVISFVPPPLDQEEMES

Take `Nc1ncnc2occ(-c3ccc(NC(=O)Nc4cccc(C(F)(F)F)c4)cc3)c12`: the inhibition in assay [1] is 3.6%; in [2], 19%; in assay [3], 62.5%; in assay [4] it was 16.1%; in assay [5], 43.4%; in [6], 9.18%. For the same compound, the inhibition in [7] was determined as 41%; in assay [8], 6.92%; in [9] it was 19.3%; in assay [10], 7.81%; in assay [11], 37.5%; in assay [12], 1.49%. Further, the inhibition in assay [13] was 18.5%; in assay [14], 4.75%; in assay [15] it was 4.88%; in assay [16], 1.25%; in assay [17], 4.92%; in [18] it was -1.39%. The figures for the inhibition in [19] and in [20] were 1.22% and 0.57%, respectively.

Take `COc1cc2c(cc1Nc1nc(N3CCc4ccccc43)c3cc[nH]c3n1)N(C(=O)CN(C)C)CC2`: the inhibition was found to be 1.51% in assay [1]; 0.87% in [2]; 1.46% in assay [3]; 3.41% in [4]; 3.7% in assay [5]; 2.84% in [6]. For the same compound, the inhibition is 1.85% in assay [7]; 0.4% in assay [8]; 2.2% in assay [9]; 0.57% in assay [10]; 1.21% in assay [11]; -1.43% in assay [12]. The inhibition in [13] is -3.76%; in assay [14], 0.76%; in assay [15], 2.92%; in assay [16], 1.22%; in assay [17] it was 3.33%; in [18] it was 1.21%. Further, the inhibition in [19] worked out at 2.11%; in [20], 0.07%.

Turning to `COc1ccccc1Nc1ncc(-c2ccccc2)o1`, the inhibition in [1] is 5.55%; in [2] it was -1.49%; in assay [3], 1.35%; in [4], 10.4%; in assay [5] it was 11%; in [6] it was 4.31%. The inhibition was 7.08% in assay [7]; 5.83% in assay [8]; 4.74% in assay [9]; 4.14% in [10]; 4.08% in assay [11]; -4.21% in [12]. Besides, the inhibition in assay [13] is -2.61%; in [14] it was 5.32%; in assay [15], 6.11%; in assay [16], 0.95%; in assay [17] it was 2.27%; in assay [18] it was -0.97%. Besides, the inhibition worked out at 0.94% in assay [19] and 0% in assay [20].

`CCn1c(-c2nonc2N)nc2ccncc21`: the inhibition in [1] is 1.29%; in assay [2] it was -2.05%; in assay [3], -2.78%; in assay [4], 2.59%; in assay [5] it was 3.78%; in assay [6], 2.84%. In addition, the inhibition in assay [7] is 2.34%; in assay [8], 0.59%; in assay [9], 0.17%; in [10], 2.32%; in assay [11] it was 1.43%; in assay [12], -3.78%. Besides, the inhibition in [13] was -6.35%; in assay [14], 0.03%; in assay [15], 1.86%; in [16] it was 2.2%; in [17], 2.13%; in [18], 4.46%. Also, the inhibition in [19] is -4.32%; in [20], -1.27%.

For the compound `N#Cc1c(NC(=O)c2cccc3ccccc23)sc2c1CCCC2`, the inhibition in assay [1] is 0.11%; in assay [2], -0.61%; in assay [3], -2.89%; in assay [4], 2.97%; in assay [5], 5.23%; in [6] it was 0.78%. Further, the inhibition in [7] was 4.42%; in [8], 2.16%; in assay [9], 3.76%; in assay [10], 2.38%; in assay [11], 2.56%; in [12] it was -2.33%. Moreover, the inhibition in [13] was -3.29%; in [14] it was 1.58%; in assay [15], 4.62%; in assay [16], 2.32%; in [17], 4.96%; in assay [18] it was -2.84%. Also, the values for the inhibition in [19] and in assay [20] were -0.74% and -0.7%, respectively.

For orientation: inhibition means the change of the read-out against control, counted positive when it falls.

The record behind these values is ChEMBL document CHEMBL1961873, “Compounds: GSK PKIS; Assays: Nanosyn kinase panel” (2012).
